What all share (test): yeast three-hybrid, YBZ-1, SC-Leu-His + 0.5 mM 3-AT, 4 days
Common to all, as to settings: tags: N-Gal4 AD-HA kept; label: inside an RPR1-promoter hybrid RNA with tandem MS2 sites; ssRNA

For one experiment, the target named is PUM1 PUF domain R2-GWY (Homo sapiens, UniProt Q14671 828-1176, N899G;Y900W;Q903Y). Put shortly:
(§1)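 Pumilio-1 PUF domain libraries, randomized at the three base-contacting residues of each repeat, were co-expressed with matching RNA elements from a centromeric plasmid in strain YBZ-1, which carries a LexA–MS2 coat fusion and a HIS3 reporter. Transformants grew for four days on SC-Leu (input) or on SC-Leu-His + 0.5 mM 3-AT (selection), and the repeat regions were PCR-amplified and Illumina-sequenced. The interaction score is the log change in variant frequency from input to selection. That logarithm is base 2, with a pseudocount of 1 where a variant was absent.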

The next experiment deals with PUM1 PUF domain R3-LWQ (Homo sapiens, UniProt Q14671 828-1176, C935L;R936W). Put shortly:
as §1

A further experiment deals with PUM1 PUF domain R5-DHS (Homo sapiens, UniProt Q14671 828-1176, C1007D;R1008H;Q1011S). The gist of the method: as §1
A further experiment has as its target PUM1 PUF domain R5-GWL (Homo sapiens, UniProt Q14671 828-1176, C1007G;R1008W;Q1011L). The gist of the method: as §1
Another experiment deals with PUM1 PUF domain R5-FQR (Homo sapiens, UniProt Q14671 828-1176, C1007F;R1008Q;Q1011R). The gist of the method:
as §1

The next experiment addresses PUM1 PUF domain R5-DME (Homo sapiens, UniProt Q14671 828-1176, C1007D;R1008M;Q1011E). Put shortly: as §1
In another experiment the target is PUM1 PUF domain R4-CRV (Homo sapiens, UniProt Q14671 828-1176, N971C;H972R;Q975V). Put shortly:
as §1

In a further experiment the target is PUM1 PUF domain R4-DYL (Homo sapiens, UniProt Q14671 828-1176, N971D;H972Y;Q975L). The gist of the method:
as §1

In another experiment the target is PUM1 PUF domain R8-KFT (Homo sapiens, UniProt Q14671 828-1176, N1122K;Y1123F;Q1126T). Put shortly: as §1
Another experiment addresses T1, PUM1 PUF domain R6-FYA (Homo sapiens, UniProt Q14671 828-1176, N1043F;Q1047A).
T1 sequence: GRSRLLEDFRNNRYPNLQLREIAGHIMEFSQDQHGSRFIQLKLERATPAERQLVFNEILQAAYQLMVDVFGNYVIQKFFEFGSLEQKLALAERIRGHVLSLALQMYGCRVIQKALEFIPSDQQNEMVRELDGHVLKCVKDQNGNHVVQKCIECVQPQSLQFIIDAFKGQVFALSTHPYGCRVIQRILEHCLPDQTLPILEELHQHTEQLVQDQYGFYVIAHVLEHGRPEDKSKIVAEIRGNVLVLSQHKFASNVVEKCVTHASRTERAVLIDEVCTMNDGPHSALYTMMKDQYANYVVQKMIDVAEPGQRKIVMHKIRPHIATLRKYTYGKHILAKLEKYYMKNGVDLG
Put shortly: as §1

The next experiment has as its target PUM1 PUF domain R3-GHH (Homo sapiens, UniProt Q14671 828-1176, C935G;R936H;Q939H). Put shortly: as §1
The next experiment has as its target T2, PUM1 PUF domain R6-NRG (Homo sapiens, UniProt Q14671 828-1176, Y1044R;Q1047G).
T2 sequence: T1 sequence with F216N, Y217R, A220G
Put shortly:
as §1

For the next experiment, the target named is PUM1 PUF domain R4-DWL (Homo sapiens, UniProt Q14671 828-1176, N971D;H972W;Q975L). Put shortly: as §1
The next experiment deals with PUM1 PUF domain R4-MLC (Homo sapiens, UniProt Q14671 828-1176, N971M;H972L;Q975C). Put shortly:
as §1

The target of another experiment is PUM1 PUF domain R8-QWG (Homo sapiens, UniProt Q14671 828-1176, N1122Q;Y1123W;Q1126G). Put shortly: as §1
A further experiment addresses PUM1 PUF domain R5-KHA (Homo sapiens, UniProt Q14671 828-1176, C1007K;R1008H;Q1011A). Put shortly:
as §1

Another experiment concerns the target PUM1 PUF domain R8-TFN (Homo sapiens, UniProt Q14671 828-1176, N1122T;Y1123F;Q1126N). Put shortly: as §1

Where a chain is given by its changes, count along the chain named.

The source of these data is PMC8384837, “Expanding the binding specificity for RNA recognition by a PUF domain”.

PUM1 PUF domain R5-GWL, sequence (Q14671 828-1176 C1007G/R1008W/Q1011L): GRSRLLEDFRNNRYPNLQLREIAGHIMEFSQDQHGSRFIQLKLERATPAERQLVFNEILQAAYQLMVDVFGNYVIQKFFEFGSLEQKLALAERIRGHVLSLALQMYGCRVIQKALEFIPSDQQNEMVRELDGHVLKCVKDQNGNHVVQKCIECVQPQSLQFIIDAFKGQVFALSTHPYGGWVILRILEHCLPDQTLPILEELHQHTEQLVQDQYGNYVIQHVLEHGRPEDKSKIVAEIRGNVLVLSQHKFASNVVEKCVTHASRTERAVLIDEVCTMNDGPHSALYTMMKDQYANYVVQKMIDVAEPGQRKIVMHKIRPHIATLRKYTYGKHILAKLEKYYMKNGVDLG

For the sequence “GGCUAGAACUAGUGGAUCCCCCGGCGCCCGGCGGCUCGAGCCCGGGUAAGUGUAAAAAGUCUGCAUGCCGCCGGGCGCCAUGCCUGCAGGUCGACUCUAGAAAACAUG”, the binding signal with PUM1 PUF domain R2-GWY is 3.42 log2 enrichment (interaction score).
Consider “GGCUAGAACUAGUGGAUCCCCCGGCGCCCGGCGGCUCGAGCCCGGGUAAGUGUAAGUAGUCUGCAUGCCGCCGGGCGCCAUGCCUGCAGGUCGACUCUAGAAAACAUG”, for which, in the experiment with PUM1 PUF domain R3-LWQ, the binding signal was 5.4 log2 enrichment (interaction score).
As for “GGCUAGAACUAGUGGAUCCCCCGGCGCCCGGCGGCUCGAGCCCGGGUAAGUGUUAAUAGUCUGCAUGCCGCCGGGCGCCAUGCCUGCAGGUCGACUCUAGAAAACAUG”, the binding signal with PUM1 PUF domain R5-DHS is 4.63 log2 enrichment (interaction score); in the experiment with PUM1 PUF domain R5-GWL it was 3.36 log2 enrichment (interaction score); with PUM1 PUF domain R5-FQR, 3.58 log2 enrichment (interaction score).
As for “GGCUAGAACUAGUGGAUCCCCCGGCGCCCGGCGGCUCGAGCCCGGGUAAGUGUGAAUAGUCUGCAUGCCGCCGGGCGCCAUGCCUGCAGGUCGACUCUAGAAAACAUG”, the binding signal with PUM1 PUF domain R5-DME is 2.8 log2 enrichment (interaction score); with PUM1 PUF domain R5-GWL, 3.27 log2 enrichment (interaction score).
With “GGCUAGAACUAGUGGAUCCCCCGGCGCCCGGCGGCUCGAGCCCGGGUAAGUGUAAAUAGUCUGCAUGCCGCCGGGCGCCAUGCCUGCAGGUCGACUCUAGAAAACAUG”, the binding signal was 2.54 log2 enrichment (interaction score) with PUM1 PUF domain R4-CRV; 6.7 log2 enrichment (interaction score) with PUM1 PUF domain R4-DYL; 4.46 log2 enrichment (interaction score) in the experiment with PUM1 PUF domain R8-KFT; 4.17 log2 enrichment (interaction score) with PUM1 PUF domain R6-FYA; 3.86 log2 enrichment (interaction score) in the experiment with PUM1 PUF domain R3-GHH; 2.66 log2 enrichment (interaction score) with PUM1 PUF domain R5-GWL. In addition, the binding signal with PUM1 PUF domain R6-NRG was 3.99 log2 enrichment (interaction score); with PUM1 PUF domain R4-DWL it was 6.99 log2 enrichment (interaction score); with PUM1 PUF domain R2-GWY, 1.07 log2 enrichment (interaction score); with PUM1 PUF domain R4-MLC, 2.59 log2 enrichment (interaction score); with PUM1 PUF domain R8-QWG it was 2.95 log2 enrichment (interaction score); with PUM1 PUF domain R5-KHA, 3.94 log2 enrichment (interaction score).
Turning to “GGCUAGAACUAGUGGAUCCCCCGGCGCCCGGCGGCUCGAGCCCGGGUAAGCGUAAAUAGUCUGCAUGCCGCCGGGCGCCAUGCCUGCAGGUCGACUCUAGAAAACAUG”, the values for the binding signal with PUM1 PUF domain R8-TFN and with PUM1 PUF domain R8-QWG were 2.95 log2 enrichment (interaction score) and 2.14 log2 enrichment (interaction score), respectively.
Turning to “GGCUAGAACUAGUGGAUCCCCCGGCGCCCGGCGGCUCGAGCCCGGGUAAGUGUACAUAGUCUGCAUGCCGCCGGGCGCCAUGCCUGCAGGUCGACUCUAGAAAACAUG”, the binding signal in the experiment with PUM1 PUF domain R4-DWL was 4.62 log2 enrichment (interaction score).
